Bioassay records deposited in PubChem by The Scripps Research Institute Molecular Screening Center.
GPR151 ag = activators of human GPR151, primary screen, cell-based, PathHunter beta-arrestin, luminescence; G-protein coupled receptor 151 (Homo sapiens), Q8TDV0; PathHunter beta-arrestin GPR151 cells; 650,000 compounds, 1% hits; activation, % at 11.2 µM; in the data active means activation above about 4.9%;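 further: 0% = median of compound wells and 100% = cells with positive control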
FBW7 act = FBW7 E3 ligase activators, primary screen, biochemical, AlphaScreen, human. AlphaScreen FBW7–phospho-cyclin E peptide binding, activator screen. normalized activity (activation), % at 26.1 µM. 650,000 compounds, 0.13% hits; in the data active means normalized activity above about 1.9%;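 further: purified mutant Fbw7 with reduced substrate affinity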
Target sequence (Q969H0 whole entry, looked up): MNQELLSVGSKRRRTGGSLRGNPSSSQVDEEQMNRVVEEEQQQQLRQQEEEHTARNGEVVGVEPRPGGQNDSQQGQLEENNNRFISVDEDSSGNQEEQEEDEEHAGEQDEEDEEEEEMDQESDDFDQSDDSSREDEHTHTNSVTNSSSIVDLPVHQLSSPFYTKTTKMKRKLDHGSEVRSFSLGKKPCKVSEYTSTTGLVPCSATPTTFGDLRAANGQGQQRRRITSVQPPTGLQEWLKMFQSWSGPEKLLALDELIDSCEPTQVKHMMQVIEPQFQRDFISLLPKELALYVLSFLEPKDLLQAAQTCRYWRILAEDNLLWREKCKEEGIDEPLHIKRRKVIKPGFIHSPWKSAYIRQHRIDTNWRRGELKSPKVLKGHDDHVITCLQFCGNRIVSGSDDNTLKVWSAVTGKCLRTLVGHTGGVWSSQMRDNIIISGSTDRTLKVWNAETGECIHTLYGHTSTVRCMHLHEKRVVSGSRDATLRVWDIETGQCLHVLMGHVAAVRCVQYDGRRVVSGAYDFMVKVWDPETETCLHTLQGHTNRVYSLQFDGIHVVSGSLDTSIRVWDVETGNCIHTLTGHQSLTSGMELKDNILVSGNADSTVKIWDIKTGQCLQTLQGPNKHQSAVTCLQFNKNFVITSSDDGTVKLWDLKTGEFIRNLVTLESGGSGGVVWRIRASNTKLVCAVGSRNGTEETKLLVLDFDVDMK
MITF inh = MITF inhibitors, primary screen, biochemical, AlphaScreen, human; Microphthalmia-associated transcription factor (Homo sapiens), O75030; AlphaScreen MITF homodimerization, bead proximity signal; inhibition, % at 2.6 µM; 650,000 compounds, 0.91% hits; in the data active means inhibition above about 50%;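 further: 0% = vehicle wells with protein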
TEAD-YAP block = TEAD-YAP interaction inhibition, primary screen, TEAD-YAP interaction inhibitor project, luminescence, HEK-TIYL cells | TEAD-Gal4/YAP UAS-luciferase luminescence | inhibition, % at 9.12 µM | 640,000 compounds, 1.4% hits; in the data active means inhibition above about 32%;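 further: 0% = median of test compound wells and 100% = reference inhibitor wells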
An asterisk follows results filed as active; ! = a repeat was not active. A selection: hits, their analogues and other compounds. The true share with any hit is near 3.5%.

SMILES	GPR151 ag	FBW7 act	MITF inh	TEAD-YAP block
O=C(Cc1ccccc1)Nc1c2c(nn1-c1ccc(Oc3ccccc3)cc1)CSC2	1	0	15	-8
CCNc1nc(Oc2ccc(=O)[nH]n2)nc(SC)n1	1	0	8	2
CCOc1ccc2nc(N3CCCC(C(=O)Nc4ccc(NC(C)=O)cc4)C3)sc2c1 (stereo not drawn)	0	0	-8	-36
Cc1ccc(C(Nc2cc(Cl)ncn2)C(F)(F)F)cc1 (stereo not drawn)	1	1	3	34*
COc1ccc(-c2cnc(NCc3cnc(C)cn3)nc2)cc1	-2	1	9	46*
CC1(C)CC(=O)C2=C(C1)Nc1ccccc1NC2c1ccc2c(c1)OCO2 (stereo not drawn)	-2	0	-3	-21
Cc1ccccc1NC(=O)CC1S/C(=N\N=C\c2cccc(O)c2)NC1=O (stereo not drawn)	-1	0	5	-5
O=C(/C=C/c1ccccc1)NC(=S)Nc1ccc(Cl)cn1	-1	0	11	6
O=C(N/N=C/c1cccc(O)c1)c1cnccn1	-5	0	-2	-6
CCOc1ccc(OC)cc1/C=N/NS(=O)(=O)c1ccc(Cl)cc1	0	0	11	65*
COc1cccc(CN(CCCN(C)C)C(=O)Nc2ccc(-c3cn[nH]c3)cc2)c1	-1	0	62*	1
N#CSCCCOc1ccc2ccccc2c1	1	1	4	47*
CC1CCCN(c2ncnc3c2cnn3-c2ccc(Cl)cc2)C1 (stereo not drawn)	1	0	-8	94*
CCCCCc1ccc(-c2ccc(C(=O)Oc3ccc(CC)cc3)cc2)nc1	-1	0	0	8
CC1=C(C(=O)N2CCN(C(=O)c3ccco3)CC2)C2(CCC(C)CC2)OC1=O (stereo not drawn)	2	0	-14	6
NC(=O)c1ccc(-c2nc(NCCc3ccc(O)cc3)c3ncn(-c4ccsc4)c3n2)cc1	-1	0	8	43*
O=C1c2c(O)ccc(O)c2C(=O)c2c(NCCNCCO)ccc(NCCNCCO)c21	-2	-1	52*!	55*
Cc1ccc(NC(=O)Cn2ncc3c2-c2cc(C)ccc2OC3)nc1	-2	0	11	35*
O=C1/C(=C/c2cccnc2)CCCC/C1=C\c1cccnc1	-4	1	13	-2
COc1cc(Nc2nc(NCc3nc4ccccc4[nH]3)c3ncn(Cc4ccc(C(F)(F)F)cc4)c3n2)cc(OC)c1OC	-1	0	4	43*
Cn1cc(CN2CCCC(CNC(=O)c3cccs3)C2)cn1 (stereo not drawn)	-2	0	10	14
CCOc1ccc(-c2nc(-c3ccccn3)no2)cc1	-8	0	6	98*
COc1cc2nc(CN3CCN(c4ccccc4F)CC3)[nH]c(=O)c2cc1OC	-2	0	-6	48*
CC(C)n1cnc2c(NCc3cccnc3)nc(-c3ccc(C(N)=O)cc3)nc21	0	0	26	39*
COc1ccccc1Nc1c2c(nc3ccccc13)CCC2	0	-1	4	54*
SMILES	GPR151 ag	FBW7 act	MITF inh	TEAD-YAP block
Cc1cncc2cccc(NC3CCNCC3)c12	0	0	4	26
N#CCCN(C(=O)CCl)c1cccc(Cl)c1	0	0	3	74*
CCOc1ccccc1/C=C1\NC(=S)NC1=O	-1	0	4	-10
Cc1nc2ccc(C(=O)N3c4ccccc4CC3C)cc2s1 (stereo not drawn)	-1	0	17	42*
CCCC(=O)NC(c1ccc(OC)c(OC)c1)c1cc([N+](=O)[O-])c2cccnc2c1O (stereo not drawn)	0	0	45	17
CN(C)CCNC(=O)c1cc2c(s1)-c1ccccc1SC2	-3	0	1	-33
COc1ccc(C(=O)NNC(=O)c2ccco2)cc1OC	0	0	-3	-3
COc1ccc(OC)c(NC2=CC(=O)CC(c3ccccc3)C2)c1 (stereo not drawn)	0	0	1	55*
C/C(=N\NC(N)=O)c1ccc(O)c(O)c1O	3	0	86*	5
N#Cc1cccc(NC(=O)C[n+]2c(N)sc3ccc4ccccc4c32)c1	0	0	-2	43*
CC(=O)Nc1cccc(-c2cnc(NCCCc3ccccc3)c3nccn23)c1	-1	0	-2	93*
N#Cc1cc(C#N)c(SCC(=O)Nc2ccc(Cl)cc2)nc1N	1	0	2	8
C=CCn1c(SCC(=O)N2CCN(c3ccccc3)CC2)nnc1-c1ccccc1O	-2	0	22	33*
CCCN1CCC(N2C[C@@H](NCc3ccc(F)c(F)c3)C[C@H]2C(=O)NC(C)C)CC1	-1	0	11	-6
COc1cc(C=O)ccc1OCCN1CCOCC1	0	0	1	40*
C=CCN1CCN(C(c2ccccc2)c2nnnn2C2CCCC2)CC1 (stereo not drawn)	0	1.9*	15	-3
O=C1NC2(CCN(C(=O)c3cccc4cccnc34)CC2)Oc2ccccc21	0	23*	-2	-8
CC(C)C(=O)NC(c1ccccc1)c1ccc2cccnc2c1O (stereo not drawn)	-1	-1	28	90*
Cc1nnc(SCC(=O)O)n1/N=C/c1ccc2c(c1)OCO2	2	0	-6	-8
Cc1cc2c(c(=O)n1Cc1ccccc1)C(c1ccc3c(c1)OCO3)C(C#N)=C(N)O2 (stereo not drawn)	1	0	5	7
Cc1cc(NC(=O)c2ccc3c(c2)OCCO3)on1	-4	0	-5	38*
Oc1c(C(Nc2ccccn2)c2ccc(C(F)(F)F)cc2)ccc2cccnc12 (stereo not drawn)	-2	-2	3	46*
COc1cccc(C(NC(=O)c2ccccc2)c2ccc3cccnc3c2O)c1 (stereo not drawn)	-1	-2	17	13
CCOCCCNC(=O)c1ccc2c(c1)N=C(CC)c1ccccc1S2	0	0	8	58*
COc1cc(Nc2ncc(C)c(Nc3ccccc3)n2)cc(OC)c1OC	4	0	-3	34*
O=C1CN(C(=O)COC(=O)c2cc(-c3cccs3)nc3ccccc23)c2ccccc2N1	-1	0	55*	7
CC(C)(C)C(=O)COc1ccc2c(C(F)(F)F)cc(=O)oc2c1	0	0	6	6
CCOC(=O)C(C)Oc1cc(OC(C)C(=O)OCC)c2c3c(c(=O)oc2c1)CCCC3 (stereo not drawn)	-1	0	6	16
COc1cc(C2CC(c3c(O)cc(C)oc3=O)=Nc3ccccc3S2)cc(OC)c1O (stereo not drawn)	1	0	12	44*
COc1ccc(CN2CCC(N3CCCCC3)CC2)cc1OC	-1	0	38	7
